Activity calls are given as the source filed them.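 How the source made its calls: active means cell event count below 40, meaning activity score above 60 where score is 100 minus count; inactive means the rest.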
experiment: cytotoxicity in LNCaP prostate cells – cell-based, cell event count, single point, cytotoxicity control for prostate differentiation activator project, confirmation (AID 1076); settings: LNCaP cell loss, flow cytometry event count, 4 d; at 100 µM; active compounds read low;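 further: counts scatter-gated live cells after medium removal discards detached dead cells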

Structure (SMILES) | cell event count
CCN(CC)CCNC(=O)c1cc2c(-c3ccc(Cl)cc3)nn(C)c2s1 | 25 (active)
CCN(CCCNS(=O)(=O)c1ccc2c(c1)oc(=O)n2C)c1cccc(C)c1 | 27 (inactive)
CC(C)Cc1nc2oc3c(N4CCN(CCO)CC4)ncnc3c2c2c1CCCC2 | 3 (inactive)
COc1ccccc1N1CCN(c2nc3ccccc3nc2C(C#N)C(=O)OC(C)C)CC1 (configuration not stated) | 110 (inactive)
Cn1c(C(=O)NCCCN2CCN(c3cccc(Cl)c3)CC2)cc2c(=O)n(C)c3ccccc3c21 | 46 (inactive)
CN1CCN(c2oc(COc3ccc(-c4ccccc4)cc3)nc2C#N)CC1 | 5 (inactive)
Cc1ccccc1-c1nc(CN2CCC(C(=O)N3CCC(C(N)=O)CC3)CC2)c(C)o1 | 150 (inactive)
CCOC(=O)c1ccc(-c2n[nH]c(=O)c3ccccc23)cc1 | 345 (inactive)
CCOC(=O)C1=C(O)CCn2c1nc1ccccc12 | 206 (inactive)
Cn1c(=O)[nH]c(=O)c2c1nc(Br)n2CCCSc1nc2ccccc2o1 | 8 (inactive)
CC1=C(n2nnc3ccccc32)C(c2ccccc2)C(C#N)=C(N)O1 (configuration not stated) | 96 (inactive)
Cc1cc(C)n2nnnc2c1C#N | 257 (inactive)
Cc1oc(-c2cccc(Cl)c2)nc1CN1CCCC(C(=O)NCc2ccco2)C1 (configuration not stated) | 10 (inactive)
Cc1cccc(-c2nc(CN3CCCC(C(=O)NC4CCCCCC4)C3)c(C)o2)c1 (configuration not stated) | 17 (inactive)
CCOC(=O)N1CCC(=C2c3ccc(Cl)cc3CCc3cccnc32)CC1 | 7 (inactive)
CCOc1ccc2ccccc2c1C(=O)N1CCN(c2ccccc2)CC1 | 19 (inactive)
COC(=O)CN1CCN(C(=O)c2ccc(F)cc2)c2ccccc2C1 | 112 (inactive)
CCOC(=O)CSc1nnc(CNC(=O)c2ccccc2OC)n1-c1ccc(OC)cc1 | 256 (inactive)
O=C(Nc1nc(-c2ccccc2)cs1)C1CCCCN1S(=O)(=O)c1ccccc1 (configuration not stated) | 234 (inactive)

Structure (SMILES) | cell event count
COc1ccc(CCNC(=O)C2CCCN(Cc3nc(-c4ccccc4C)oc3C)C2)cc1OC (configuration not stated) | 12 (inactive)
CCOC(=O)c1[nH]c(C)c(C(=O)N2CCc3ccccc32)c1C | 13 (active)
CCCNC(=O)C1CN(S(=O)(=O)c2ccccc2)CCN1S(=O)(=O)c1ccccc1 (configuration not stated) | 120 (inactive)
Cc1oc(-c2ccc(Cl)cc2)nc1CN1CCC(C(=O)NCCCN2CCOCC2)CC1 | 12 (inactive)
COc1ccc2c(c1OC)C(=O)N(C(C)C(=O)O)C2=O (configuration not stated) | 56 (inactive)
CN(CC(O)COc1ccc(OCC(O)CN(C)C2CCCCC2)cc1)C1CCCCC1 (configuration not stated) | 249 (inactive)
O=C(Cn1c(=O)[nH]c2ccsc2c1=O)NC1CCCCCC1 | 120 (inactive)
O=C(NC1CCCC1)C1CCN(S(=O)(=O)c2cccc3cccnc23)CC1 | 371 (inactive)
COc1ccc(-n2c(C)nc3c(cnn3-c3ccc(Cl)cc3)c2=O)cc1 | 45 (inactive)
CN(C)c1ccc(CNC2CC(C)(C)NC(C)(C)C2)cc1 | 130 (inactive)
N#C/C(=C\c1ccc(O)c(O)c1)C(=O)NCCCc1ccccc1 | 38 (inactive)
O=C(NCCCN1CCOCC1)c1cc2c(s1)CSC2 | 191 (inactive)
Cc1ccccc1-c1nc(CN2CCC(C(=O)NCCCN3CCCC3)CC2)c(C)o1 | 20 (inactive)
Cc1ccc(Cl)cc1N1CCN(C(=O)c2cc3c(=O)n(C)c4ccccc4c3n2C)CC1 | 31 (active)
COc1ccc(-c2ccc(-c3nnn(CC(C)=O)n3)cc2)cc1 | 145 (inactive)
COc1ccc(-c2cc(C(=O)NCc3ccc(Cl)cc3)no2)cc1OC | 172 (inactive)
CCOC(=O)c1ccccc1NC(=O)Cn1c(-c2nonc2N)nc2ccccc21 | 72 (inactive)
CCn1c(=O)cc(SCC(=O)NCCCN2CCN(c3ccccc3F)CC2)c2ccccc21 | 6 (inactive)
